According to PubChem BioAssay (Tox21):
Records with an inconclusive call do not appear. Where a call stands in place of a potency, no number is given. A number with no mark means an inactive call. The source made the active and inactive calls. The call rests on the fitted dose curve; in most records, active means well fitted activation curve with a large enough effect in the signal ratio in the repeat runs (not every such curve was filed as active); inconclusive means weak or mixed curves; inactive means flat fitted curve, though single readings scatter; the % refers to the signal ratio.

assay: p53 small molecule agonists, cell-based qHTS assay (AID 1963582); conditions: HCT-116 p53RE-bla reporter, beta-lactamase FRET ratio, 16 h; series mostly up to 66 µM
Procedure, shortened: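 Cells carrying a p53-responsive bla reporter are treated with test compounds for 16 h at 37 C; beta-lactamase activity is then detected with LiveBLAzer B/G FRET substrate after 2 h at room temperature.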

Compound | Potency | activation
c1cc2c3c(c1)ccc1cccc(c13)C2 | inactive | –
CCOC(=O)N1CCC(Nc2ccc(Cl)cc2N)CC1 | inactive | –
CCCCCC(=O)OCCc1ccccc1 | inactive | –
COc1cc(C(C)C)ccc1C | – | -3.2% [at 13.5 µM]
CCCCCCCCCCOCC(O)CN (stereo not given) | inactive | –
CC(C)(Oc1ccc(Cl)cc1)C(=O)OCCCOC(=O)C(C)(C)Oc1ccc(Cl)cc1 | inactive | –
CCCCCCCC(=O)Oc1c(Br)cc(C#N)cc1Br | inactive | –
O=C(C(Cl)Cl)N1CCOC12CCCCC2 | inactive | –
COc1ccc(-c2coc3cc(O)ccc3c2=O)cc1 | inactive | –
COc1ccc2nc(SCc3ncc(C)c(OC)c3C)[nH]c2c1 | inactive | –
O=S(=O)(O)c1ccc(Cl)cc1 | inactive | –
CC(C)OC(=O)C(C)N(C(=O)c1ccccc1)c1ccc(F)c(Cl)c1 (stereo not given) | inactive | –
CCOC(=O)c1c(N)sc2c1CCN(Cc1ccccc1)C2 | inactive | –
CN(C)CCCCl | inactive | –
CCCCNc1c(C(=O)OCC)c(C)nc2c1cnn2CC | inactive | –
C=C(C)C(=O)OC1CC(C)CC(C)(C)C1 (stereo not given) | inactive | –
Nc1cc(C(=O)O)ccc1Cl | inactive | –
O=C(NC1CCN(CCc2c[nH]c3ccccc23)CC1)c1ccccc1 | inactive | –
O=C(O)CCCc1c[nH]c2ccccc12 | inactive | –
NC(CO)C(=O)NNCc1ccc(O)c(O)c1O (stereo not given) | inactive | –
CCN(CC)c1cccc(C)c1 | inactive | –
CCCC(C)c1ccccc1O (stereo not given) | inactive | –
CCO[Si](C)(CCCOCC1CO1)OCC (stereo not given) | inactive | –
O=C(O)c1cn(C2CC2)c2cc(Cl)c(F)cc2c1=O | inactive | –
CCCC(=O)O[C@]1(C(=O)CC)CC[C@H]2[C@@H]3CCC4=CC(=O)CC[C@]4(C)[C@H]3[C@@H](O)C[C@@]21C | inactive | –
